Assay outcomes deposited in PubChem BioAssay by The Scripps Research Institute Molecular Screening Center.
PME-1 inh: blocks human protein phosphatase methylesterase 1; 320,000 compounds, 0.53% hits; recombinant PME-1, FP-Rh probe fluorescence polarization; inhibition, % at 5.9 µM;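 active = inhibition above the campaign mean of all compounds plus 3 SD, cut at about 26% in these data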;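 also: competitive labeling of PME-1 active site by serine hydrolase directed probe; inhibitors block probe labeling so polarization falls and inhibition rises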
Target sequence (Q9Y570 whole entry, looked up): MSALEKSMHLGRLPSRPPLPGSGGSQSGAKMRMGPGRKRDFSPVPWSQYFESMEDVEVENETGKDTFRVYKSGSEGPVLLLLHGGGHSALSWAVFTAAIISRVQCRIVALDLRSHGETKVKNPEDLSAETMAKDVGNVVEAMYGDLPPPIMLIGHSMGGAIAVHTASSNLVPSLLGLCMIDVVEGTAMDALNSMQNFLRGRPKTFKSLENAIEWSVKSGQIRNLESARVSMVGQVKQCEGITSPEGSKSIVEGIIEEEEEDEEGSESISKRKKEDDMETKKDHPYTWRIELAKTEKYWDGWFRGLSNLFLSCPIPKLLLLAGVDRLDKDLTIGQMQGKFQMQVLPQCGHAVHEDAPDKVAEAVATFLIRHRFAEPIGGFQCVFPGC
LYPLA2 counter: counter-screen for PME1 inhibitors: inhibitors of human LYPLA2 | 320,000 compounds, 0.38% hits | AID 2177 | O95372 | recombinant LYPLA2, FP-Rh probe fluorescence polarization | inhibition, % at 5.9 µM;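 active = inhibition above the screen-wide mean plus 3 SD, limit set per campaign, cut at about 26% in these data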
PREPL inh: human PREPL enzyme inhibition; Q4J6C6; recombinant PREPL, fluorescence polarization activity-based probe; inhibition, % at 5.96 µM; 320,000 compounds, 0.68% hits; AID 2751; in the data active = inhibition above about 43%
LYPLA1 counter: LYPLA1 (human) inhibition in PME1 counter-screen. O75608. recombinant LYPLA1, FP-Rh probe fluorescence polarization. inhibition, % at 5.9 µM. 320,000 compounds, 0.16% hits. AID 2174;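 active = inhibition above the mean of all tested compounds plus 3 SD, set per campaign, cut at about 14% in these data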;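 also: inhibitors block serine hydrolase probe labeling of LYPLA1 so polarization falls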
Fam108B inh: Fam108B inhibition, counter-screen for RBBP9 inhibitors; recombinant Fam108B, FP-Rh probe fluorescence polarization; inhibition, % at 9.51 µM; 300,000 compounds, 0.33% hits; AID 1947;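 active = inhibition above the screen mean inhibition plus 3 SD, computed separately per campaign, cut at about 18% in these data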;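 also: inhibitors lower polarization as less probe binds the enzyme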
GSTO1 counter: blocks human GSTO1 in RBBP9 counter-screen; 300,000 compounds, 1.1% hits; P78417; inhibition, % at 5.96 µM; recombinant GSTO1, activity-based probe fluorescence polarization; AID 1974;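 active = inhibition above the campaign mean inhibition plus 3 SD, cut at about 35% in these data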
Target sequence (P78417 whole entry, looked up): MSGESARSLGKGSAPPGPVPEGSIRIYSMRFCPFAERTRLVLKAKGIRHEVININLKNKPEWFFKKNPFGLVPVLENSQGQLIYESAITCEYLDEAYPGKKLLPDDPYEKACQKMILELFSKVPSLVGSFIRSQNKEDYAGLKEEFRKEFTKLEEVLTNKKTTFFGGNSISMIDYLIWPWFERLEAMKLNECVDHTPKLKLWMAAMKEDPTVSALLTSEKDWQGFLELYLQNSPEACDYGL
LYPLA2 conf: counter-screen for PME1 inhibitors: confirmation of human LYPLA2 inhibitors. shares compounds with LYPLA2 counter. recombinant LYPLA2, FP-Rh probe fluorescence polarization. inhibition, % at 5.9 µM. 1,100 compounds, 72% hits. AID 2232;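 active = mean inhibition across replicates above the hit cutoff set in the primary screen, cut at about 26% in these data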;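 also: blocked labeling of the enzyme by serine hydrolase FP-Rh probe lowers polarization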
LYPLA2 gel ABPP: LYPLA2 (human) inhibition, late stage results. shares compounds with LYPLA2 counter. rhLYPLA2 in mouse brain proteome, gel ABPP FP-Rh. inhibition, % at 20 µM. 150 compounds, 30% hits. AID 652029;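 active = inhibition of LYPLA2 enzyme probe labeling above about 50%, limit read from the data; inactive = inhibition below that limit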;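 also: loss of FP-Rh probe labeling of the LYPLA2 gel band measured as band density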
Numbers stand for hits; - = inactive; . = no result shown. An excerpt weighted towards active compounds, which were near 1.9% of everything screened.

SMILES	PME-1 inh	LYPLA2 counter	PREPL inh	LYPLA1 counter	Fam108B inh	GSTO1 counter	LYPLA2 conf	others
NS(=O)(=O)c1ccc(CCNC(=O)CNC(=O)c2ccc(Oc3ccccc3)cc2)cc1	-	-	-	-	-	-	.
CC(=O)OC1COC(N2CCc3cc([N+](=O)[O-])ccc32)C(OC(C)=O)C1OC(C)=O (stereo not given)	-	-	-	-	-	-	.
Cc1ccc(C(=O)O)cc1NC(=S)NC(=O)c1ccc(COc2ccccc2)cc1	-	46	-	-	-	-	51	LYPLA2 gel ABPP=-
COc1ccc2nc3cc(Cl)ccc3c(C#N)c2c1	-	-	-	-	-	-	.
Cc1ccc(C)c(Sc2ccc(NC(=O)CCN3C(=O)NC4(CCCC4)C3=O)cc2)c1	-	-	-	-	.	.	.
C=C[C@@H]1c2cccc(C)c2N(S(=O)(=O)c2ccc(C)cc2)[C@H](c2ccc(OC(C)=O)cc2)C1(C#N)C#N	.	.	-	.	.	.	.
Cc1ccc(N=C2C(=O)Nc3ccccc32)cc1	-	-	-	-	-	-	.
COc1ccc(CCNC(=O)C2CCN(C(=O)c3ccc(C(C)(C)C)cc3)CC2)cc1	-	-	-	-	-	-	.
O=C1CCCC(=O)N1c1ccc(N2CCN(c3ccc([N+](=O)[O-])cc3)CC2)c([N+](=O)[O-])c1	-	43	-	-	-	-	43
COc1ccccc1NC(=O)Cn1ncc2c1-c1ccccc1OC2	-	-	-	-	-	-	.
COc1cccc(NC(=O)COc2nc3ccccc3nc2C)c1	-	27	-	-	-	-	32
COc1ccc(N2C(C)=CS/C2=C(/C#N)c2nnc(N3CCOCC3)n2-c2ccccc2)cc1	-	-	-	-	-	-	.
CC(C)(C)c1ccc(C(=O)N2CCC(C(=O)NCc3ccncc3)CC2)cc1	-	34	-	-	-	-	41
O=[N+]([O-])c1ccccc1OCC(O)CN1CCN(CC(O)COc2ccccc2[N+](=O)[O-])CC1 (stereo not given)	-	44.4	-	-	-	-	49.3
O=C(CSc1nnc(SCc2ccc(Cl)cc2)s1)N/N=C/c1c[nH]c2ccccc12	-	45.2	-	-	-	-	58.4
O=C(O)c1cccc(NC(=S)NC(=O)c2cccc(OCc3ccccc3)c2)c1	-	31	-	-	-	-	29
Nc1nc(C(F)(F)F)cc(=O)[nH]1	-	-	-	-	-	-	.
CC(=O)c1ccc(S(=O)(=O)N2CCN(CCOc3ccc(Br)cc3)CC2)cc1	-	37	-	-	.	.	37
CC/C(C)=C1\SC(N2CCN(c3cccc(C(F)(F)F)c3)CC2)=NC1=O	-	32.9	-	-	-	-	31.4
Cc1ncsc1CCC(=O)N1CCCC(Nc2ccc(C(C)C)cc2)C1 (stereo not given)	-	-	-	-	-	-	.
O=C(COC(=O)Cn1cnc2ccccc21)Nc1ccc(F)c(F)c1	.	.	-	.	.	.	.
CC(C)(C)c1ccc(C(=O)N2CCC(NC(=O)c3ccccc3)CC2)cc1	-	39	-	-	-	-	37
COc1ccc([C@H]2CC(=O)C=C(c3ccc(C)c(F)c3)C2)cc1	-	-	-	-	.	.	.
O=C(C1CCC(CNS(=O)(=O)c2cccs2)CC1)N1CCN(c2ccc(Cl)cc2)CC1 (stereo not given)	-	35.9	-	-	-	-	33.7
O=C(NCc1ccncc1)C1CCN(S(=O)(=O)c2ccccc2)CC1	-	-	-	-	-	-	.
SMILES	PME-1 inh	LYPLA2 counter	PREPL inh	LYPLA1 counter	Fam108B inh	GSTO1 counter	LYPLA2 conf	others
COc1ccc(C2NS(=O)(=O)N=C2N)cc1 (stereo not given)	-	32	-	-	-	-	-
O=S1(=O)N=C(Nc2ccc(N3CCOCC3)cc2)c2ccccc21	-	-	-	-	-	-	.
O=C(NCCc1ccccn1)c1ccc2nc(Cc3ccccc3F)oc2c1	-	-	-	-	-	-	.
Cc1cc(=O)oc2c(C)c(OCC(=O)N3CCN(C(=O)C4COc5ccccc5O4)CC3)ccc12 (stereo not given)	-	38	-	-	-	-	36
O=c1c2ccccc2c(-c2ccccc2)nn1Cc1ccc(Cl)cc1	-	-	-	-	-	-	.
COc1ccc(N2CCN(C(=O)CCCOc3cc(=O)n(C)c4ccccc34)CC2)cc1	-	30.5	-	-	-	-	32.8
Cc1ccc(NC(=O)c2cc3ccccc3oc2=N)cc1	-	-	-	-	-	-	.
Cc1ccc(Sc2ccc([N+](=O)[O-])cc2[N+](=O)[O-])nc1	-	-	-	-	-	-	.
CCN1C(=O)CC(C(=O)Nc2ccc(F)cc2)SC1=Nc1cccc(OC)c1 (stereo not given)	-	29	-	-	-	-	-
COc1cccc(C(=O)NC(=S)N2CCN(c3ccc(C(F)(F)F)cc3[N+](=O)[O-])CC2)c1	-	65.1	-	-	-	-	51.8	LYPLA2 gel ABPP=-
Nc1cc(Cl)ccc1Oc1ccc2ccccc2c1	-	28	-	-	-	-	-
Cn1c(-c2ccccc2)cnc1NCc1cccc([N+](=O)[O-])c1	-	-	-	-	-	-	.
Cn1c(-c2ccc(F)cc2)cnc1NCc1cc2c(cc1[N+](=O)[O-])OCO2	-	42	-	-	-	-	44
COc1ccc(N2CCN(C(=O)CSc3nc4[nH]ncc4c(=O)n3-c3ccc(Br)cc3)CC2)cc1	-	46.9	-	-	-	-	42.2
O=C(COc1ccccc1Br)N1CCN(C(=O)c2ccco2)CC1	-	-	-	-	-	-	.
CCCCOC(=O)c1ccc(NC(=O)C(=O)NCc2ccncc2)cc1	-	35	-	-	-	-	31
O=[N+]([O-])c1ccc(SCc2c(F)cccc2Cl)nc1	-	31	-	-	-	-	38
CCCOc1ccc(-c2csc3ncn(Cc4ccc(C(=O)O)cc4)c(=O)c23)cc1	-	30	-	-	-	-	33
CSCCC(=O)N1CCCC(N2CCN(c3cccc(C(F)(F)F)c3)CC2)C1 (stereo not given)	-	53.3	-	-	-	-	58.8	LYPLA2 gel ABPP=-
Nc1cc(=O)[nH]c(SCC(=O)Nc2ccc(N3CCCCC3)cc2)n1	.	.	-	.	.	.	.
O=C(NCC1CCN(c2ccc(S(=O)(=O)N3CCOCC3)cc2)CC1)c1ccc(Cl)cc1	-	80.7	-	-	-	-	75.8	LYPLA2 gel ABPP=59.0
O=C(O/N=C/c1ccc2c(c1)OCO2)c1ccccc1Cl	-	26	55	-	-	-	-
CC(=O)c1c(C)[nH]c(C(=O)COC(=O)CN(C)S(=O)(=O)c2ccc(Cl)cc2)c1C	-	35.2	-	-	-	-	-
COc1ccc(NC(=O)Cn2nc(C)c([N+](=O)[O-])c2C)cn1	-	-	-	-	-	-	.
Cc1ccc(C=NNC(=O)C(NC(=O)c2ccccc2)c2n[nH]c(=O)c3ccccc23)cc1 (stereo not given)	.	.	.	.	.	.	.	LYPLA2 gel ABPP=-
CC(OC(=O)c1ccco1)C(=O)Nc1ccc(C(F)(F)F)cc1 (stereo not given)	-	-	-	-	.	.	.
